Assay results taken from the supplement of paper PMC12494721.
Structures can show the parent of a compound that is named as a salt. A number with no mark means an inactive call.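 How the source made its calls: for the amine columns active = adjusted P below 0.05 in both replicates with a change the same way and a mean fold change under 0.8 or over 1.25; inactive = the rest.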

tested on: Clostridium sporogenes DSM 1664; experiment: fold change of Tryptamine concentration vs plate DMSO controls (fold change (ratio)); higher = more amine produced, active = hit call of the paper (significant change in both replicates, either direction); conditions: incubation time: 27 h, anaerobic, 37 °C
How it was run: (§1)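 Amine values are fold changes relative to DMSO-only wells on the same plate. They derive from 27 h, 37 °C anaerobic mGAM cultures of four gut bacterial strains in 80 µL wells, dosed at 20 µM final, or 50 µM final for sweeteners. Extraction of the whole culture, LC–triple-quadrupole MS in dynamic MRM mode, external calibration curves and within-batch drift correction were used, with 2 biological replicates averaged.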

| SMILES | fold change of Tryptamine concentration |
| --- | --- |
| CC(C)(C)NC(=O)[C@@H]1CN(Cc2cccnc2)CCN1C[C@@H](O)C[C@@H](Cc1ccccc1)C(=O)N[C@H]1c2ccccc2C[C@H]1O [Indinavir sulfate] (20 µM) | 1.04 |
| c1ccc2c(c1)CCCC2C1=NCCN1 (centres undefined) [Tetrahydrozoline hydrochloride] (20 µM) | 1.01 |
| O=[N+]([O-])c1ccc(O)c2ncccc12 [Nitroxoline] (20 µM) | 0.897 |
| COCC(=O)O[C@]1(CCN(C)CCCc2nc3ccccc3[nH]2)CCc2cc(F)ccc2[C@@H]1C(C)C [Mibefradil hydrochloride] (20 µM) | 0.999 |
| Nc1nc(Cl)nc2c1ncn2[C@H]1C[C@H](O)[C@@H](CO)O1 [Cladribine] (20 µM) | 1.06 |
| CN(CCOc1ccc(CC2SC(=O)NC2=O)cc1)c1ccccn1 (centres undefined) [Rosiglitazone hydrochloride] (20 µM) | 1.06 |
| C[C@@H](O)[C@H]1C(=O)N2C(C(=O)O)=C(S[C@@H]3CN[C@H](C(=O)N(C)C)C3)[C@H](C)[C@H]12 [Meropenem] (20 µM) | 0.0316 (active) |
| CNCCC=C1c2ccccc2C=Cc2ccccc21 [Norcyclobenzaprine] (20 µM) | 0.985 |
| CCCCS(=O)(=O)N[C@@H](Cc1ccc(OCCCCC2CCNCC2)cc1)C(=O)O [Tirofiban hydrochloride] (20 µM) | 0.943 |
| OC[C@H]1O[C@@H](n2cnc3cncnc32)[C@H](O)[C@@H]1O [Nebularine] (20 µM) | 0.874 |
| CC1(C)S[C@@H]2[C@H](NC(=O)[C@H](N)c3ccccc3)C(=O)N2[C@H]1C(=O)O [Ampicillin trihydrate] (20 µM) | 0.01 (active) |
| Oc1ncnc2[nH]ncc12 [Allopurinol] (20 µM) | 1.04 |
| CC(C)(C)c1ccc(C(=O)CCCN2CCC(OC(c3ccccc3)c3ccccc3)CC2)cc1 [Ebastine] (20 µM) | 0.991 |
| CCOC(N)=O [Urethane] (20 µM) | 0.944 |

tested on: Ruminococcus gnavus DSM 108212; experiment: as above; conditions: incubation time: 27 h, anaerobic, 37 °C
How it was run: as §1

| SMILES | fold change of Tryptamine concentration |
| --- | --- |
| CC(=O)[C@H]1CC[C@H]2[C@@H]3CC=C4C[C@@H](O)CC[C@]4(C)[C@H]3CC[C@]12C [Pregnenolone] (20 µM) | 0.998 |
| CC(C(=O)O)c1ccc(N2Cc3ccccc3C2=O)cc1 (centres undefined) [Indoprofen] (20 µM) | 1.09 |
| Cc1cc(O)c(C(=O)N[C@@H](C(=O)N[C@@H]2C(=O)N3C(C(=O)O)=C(CSc4nnnn4C)CS[C@H]23)c2ccc(O)cc2)cn1 [Cefpiramide] (20 µM) | 0.0434 (active) |
| CC(C)=CCC1C(=O)N(c2ccccc2)N(c2ccccc2)C1=O [Feprazone] (20 µM) | 1.01 |
| COC(=O)C1=C(C)NC(C)=C(C(=O)OCCN(C)Cc2ccccc2)C1c1cccc([N+](=O)[O-])c1 (centres undefined) [Nicardipine hydrochloride] (20 µM) | 0.915 |
| COCCOC(=O)C1=C(C)NC(C)=C(C(=O)OC(C)C)C1c1cccc([N+](=O)[O-])c1 (centres undefined) [Nimodipine] (20 µM) | 0.909 |
| NS(=O)(=O)c1cc2c(cc1Cl)N=CNS2(=O)=O [Chlorothiazide] (20 µM) | 0.998 |
| CC(Oc1ccccc1)C(=O)N[C@@H]1C(=O)N2[C@@H]1SC(C)(C)[C@@H]2C(=O)O (some centres undefined) [Phenethicillin potassium salt] (20 µM) | 0.045 (active) |
| Cc1ccc(N(CC2=NCCN2)c2cccc(O)c2)cc1 [Phentolamine hydrochloride] (20 µM) | 1 |
| CC1(C)O[C@@H]2C[C@H]3[C@@H]4C[C@H](F)C5=CC(=O)CC[C@]5(C)[C@H]4[C@@H](O)C[C@]3(C)[C@]2(C(=O)CO)O1 [Flurandrenolide] (20 µM) | 1.16 |
| NS(=O)(=O)c1cc2c(cc1C(F)(F)F)NCNS2(=O)=O [Hydroflumethiazide] (20 µM) | 0.987 |
| Nc1nc(/C(=C/CC(=O)O)C(=O)N[C@@H]2C(=O)N3C(C(=O)O)=CCS[C@H]23)cs1 [Ceftibuten] (20 µM) | 1.04 |
| O=C(O)Cc1ccc(-c2ccccc2)cc1 [Felbinac] (20 µM) | 1.01 |
| Nc1nnc(-c2cccc(Cl)c2Cl)c(N)n1 [Lamotrigine] (20 µM) | 1.04 |
| Nc1nc(=O)c2nc(CNc3ccc(C(=O)N[C@@H](CCC(=O)O)C(=O)O)cc3)cnc2[nH]1 [Folic acid] (20 µM) | 0.955 |
| Nc1ccc(S(=O)(=O)NC(=O)c2ccccc2)cc1 [Sulfabenzamide] (20 µM) | 1.04 |
| CCC(=O)O[C@]1(C(=O)SCF)[C@H](C)C[C@H]2[C@@H]3C[C@H](F)C4=CC(=O)C=C[C@]4(C)[C@@]3(F)[C@@H](O)C[C@@]21C [Fluticasone propionate] (20 µM) | 0.935 |
| CCOC(=O)[C@H](CCc1ccccc1)N[C@@H](C)C(=O)N1[C@H](C(=O)O)C[C@@H]2CCC[C@@H]21 [Ramipril] (20 µM) | 0.966 |
| CO/N=C(\C(=O)N[C@@H]1C(=O)N2C(C(=O)OCOC(=O)C(C)(C)C)=C(/C=C\c3scnc3C)CS[C@H]12)c1csc(N)n1 [Cefditoren Pivoxil] (20 µM) | 1 |
| NC[C@H]1O[C@H](O[C@H]2[C@H](O[C@@H]3O[C@H](CO)[C@@H](O)[C@H]3O)[C@@H](O)[C@H](N)C[C@@H]2N)[C@H](N)[C@@H](O)[C@@H]1O [Ribostamycin sulfate salt] (20 µM) | 0.996 |

| SMILES | fold change of Tryptamine concentration |
| --- | --- |
| Brc1c(NC2=NCCN2)ccc2nccnc12 [Brimonidine L-tartrate] (20 µM) | 0.885 |
| O=c1[nH]cnc2c1ncn2[C@H]1CC[C@@H](CO)O1 [Didanosine] (20 µM) | 1.15 |
| NS(=O)(=O)Cc1noc2ccccc12 [Zonisamide] (20 µM) | 0.863 |
| CN(C)CCC(c1ccc(Cl)cc1)c1ccccn1 (centres undefined) [Chlorpheniramine maleate] (20 µM) | 1.03 |
| OCC(O)CN1CCN(c2ccccc2)CC1 (centres undefined) [Dropropizine] (20 µM) | 1.05 |
| CC(=O)[C@H]1CC[C@H]2[C@@H]3CCC4=CC(=O)CC[C@]4(C)[C@H]3CC[C@]12C [Progesterone] (20 µM) | 0.981 |
| CC(C)(C)NC(=O)[C@@H]1CN(Cc2cccnc2)CCN1C[C@@H](O)C[C@@H](Cc1ccccc1)C(=O)N[C@H]1c2ccccc2C[C@H]1O [Indinavir sulfate] (20 µM) | 1.05 |
| c1ccc2c(c1)CCCC2C1=NCCN1 (centres undefined) [Tetrahydrozoline hydrochloride] (20 µM) | 0.993 |
| O=[N+]([O-])c1ccc(O)c2ncccc12 [Nitroxoline] (20 µM) | 0.693 (active) |
| COCC(=O)O[C@]1(CCN(C)CCCc2nc3ccccc3[nH]2)CCc2cc(F)ccc2[C@@H]1C(C)C [Mibefradil hydrochloride] (20 µM) | 0.925 |
| Nc1nc(Cl)nc2c1ncn2[C@H]1C[C@H](O)[C@@H](CO)O1 [Cladribine] (20 µM) | 0.925 |
| CN(CCOc1ccc(CC2SC(=O)NC2=O)cc1)c1ccccn1 (centres undefined) [Rosiglitazone hydrochloride] (20 µM) | 1.08 |
| C[C@@H](O)[C@H]1C(=O)N2C(C(=O)O)=C(S[C@@H]3CN[C@H](C(=O)N(C)C)C3)[C@H](C)[C@H]12 [Meropenem] (20 µM) | 0.0446 (active) |
| CNCCC=C1c2ccccc2C=Cc2ccccc21 [Norcyclobenzaprine] (20 µM) | 0.939 |
| CCCCS(=O)(=O)N[C@@H](Cc1ccc(OCCCCC2CCNCC2)cc1)C(=O)O [Tirofiban hydrochloride] (20 µM) | 1.03 |
| OC[C@H]1O[C@@H](n2cnc3cncnc32)[C@H](O)[C@@H]1O [Nebularine] (20 µM) | 0.943 |
| CC1(C)S[C@@H]2[C@H](NC(=O)[C@H](N)c3ccccc3)C(=O)N2[C@H]1C(=O)O [Ampicillin trihydrate] (20 µM) | 0.0662 (active) |
| Oc1ncnc2[nH]ncc12 [Allopurinol] (20 µM) | 1.01 |
| CC(C)(C)c1ccc(C(=O)CCCN2CCC(OC(c3ccccc3)c3ccccc3)CC2)cc1 [Ebastine] (20 µM) | 0.856 |
| CCOC(N)=O [Urethane] (20 µM) | 0.961 |
